# Measurements from PubChem BioAssay AID504444 (National Center for Advancing Translational Sciences (NCATS), 2011).
# Among all 360,000 compounds or so, about 7,500 (2.1%) were called active. Not shown: some 20% with an inconclusive outcome. Many of the other results were omitted from the sample, so actives are more common in it than they were. Unmarked numbers belong to inactive results. The call rests on the fitted dose curve; in most records, active means well fitted inhibition curve with a large enough effect; inconclusive means small, poorly fitted or top-dose-only effect, or effect the other way; inactive means flat fitted curve, though single readings scatter.
# Assay: Nrf2 qHTS screen for inhibitors; further: nearly all actives have a fitted effect of over 60% in size
# Conditions: A549 ARE-Fluc reporter, luciferase luminescence, 18-24 h; series mostly up to 46 µM; activity change, negative = inhibition: at the top concentration
# From the text: NIH Molecular Libraries Probe Production Network [MLPCN]
# NIH Chemical Genomics Center [NCGC]
# Assay Provider: Shyam Biswal, Johns Hopkins University
# Nrf2 is a transcription factor that maintains cellular redox homoestasis and protects cells from xenobiotics. Nrf2 binds to the antioxidant response element (ARE) to induce gene expression of a broad spectrum of genes that encode for antioxidants. […] Finding a small molecule that act as an inhibitor of Nrf2 function would represent a novel therapeutic target that could lead to improvement in survival of patients undergoing chemo- and/or radio- therapy.
# This is the Nrf2 activity measured in the luminescent read.
# 1. Shibata, T., et al., Genetic Alteration of Keap1 Confers Constitutive Nrf2 Activation and Resistance to Chemotherapy in Gallbladder Cancer. Gastroenterology, 2008.
# 2. Sjoblom, T., et al., The consensus coding sequences of human breast and colorectal cancers. Science, 2006. 314(5797): p. 268-74.
# NCGC Assay Protocol Summary:
# A concentration-response assay was performed with A549 ARE_Fluc cells which are suspended in 5% FBS OPTI-MEM. Five uL were dispensed into 1536-well white TC-treated plate using the Kalypsys dispenser to achieve a density of 5000 cells/well in all columns except column 1. The plate is incubated at 37deg C at 5% CO2 for 2 hours before 23 nL of compounds are added with the Kalypsys pin tool equipped with a 1,536-pin array containing 10-nL slotted pins (FP1S10, 0.457-mm diameter, 50.8 mm long; V&P Scientific). The control compounds Budesonide and Staurosporine are both added at a concentration of 2mM and Budesonide is also added as a 1:10 titration, starting at 200uM, to achieve dose-response. After an 18-24 hour incubation at 37deg C at 5% CO2, 5ul of medium is added to column 1. Afterwards 1ul of 5x of CellTiter-Fluor (Promega) is added to every well. The plate is then incubated at 37deg C at 5% CO2 for 30 minutes before they are read on the ViewLux (Perkin Elmer) for a fluorescent read Ex=405(10)/Em=525(10) for a 3 second exposure, 2x binning, and high gain. Then 3 uL of 3x BugLite is dispensed into all wells and the plate is incubated at ambient room temperature for 15 minutes. Afterwards another ViewLux read is performed using the clear filter to get a luminescent read with the settings of 40 second exposure, 2x binning, and high gain. Cytotoxicity is assessed through the first fluorescent read and then biochemical activity against Nrf2 is measured in the luminescent read.
# On the % scale 0 is the no-effect control and ±100 the full control effect; potency means the concentration at half of the fitted maximal effect.
SMILES,"activity change, negative = inhibition",Potency
O=C(Nc1cc(-c2ccccc2)nn1-c1ccccc1F)c1ccc([N+](=O)[O-])cc1,–,20.6 µM (active)
CC(=O)N1c2ccc(S(=O)(=O)N3CCCC(C(=O)Nc4cccc(Cl)c4)C3)cc2CC1C (stereo not drawn),–,6.51 µM (active)
COc1ccc(NC(=O)CSC2=Nc3ccccc3C3=NC(CC(=O)NCc4ccccc4OC)C(=O)N23)cc1Cl (stereo not drawn),7.31%,–
CCOC(=O)C1=C(c2ccccc2)Nc2ncnn2C1c1ccc(Cl)cc1 (stereo not drawn),-3.16%,–
O=C(Nc1cccc(C(=O)NC2CC2)c1)c1ccc(F)c(S(=O)(=O)N2CCOCC2)c1,-9.02%,–
COc1ccc2c(c1)c(=Cc1ccc(N(C)C)cc1)c1cc(-c3ccccc3)[n+](C)n12,–,16.4 µM (active)
CC(=O)OC1CCC2C3CCC4=C(CC(F)C(=O)C4)C3CCC12C (stereo not drawn),-23.5%,–
CCCS(=O)(=O)N1CCC(n2c(C(F)(F)F)nc3cccnc32)CC1,-6.94%,–
CCc1cc2c(-c3ccccc3)cc(=O)oc2c2c1OCN(Cc1ccc(C)cc1)C2,8.44%,–
CCOc1ccc(-c2cc3nc(C4CCN(C(=O)OC(C)(C)C)CC4)c(C(=O)Nc4cccc(CC)c4)cn3n2)cc1,12.9%,–
CCCc1nc2c(c(=O)c3ccccc3n2C)c(=O)n1-c1cc(C)cc(C)c1,2.46%,–
COc1ccc(CN2C(=O)C(NC(=O)c3cccc(C)c3)(C(F)(F)F)N=C2c2ccccc2)cc1 (stereo not drawn),-6.01%,–
Cc1ccc(-c2nn(C(C)(C)C)c3ncnc(N)c23)cc1,–,18.4 µM (active)
COc1ccccc1-c1cc2nc(C)c(CCC(=O)NC3CCCCC3)c(C)n2n1,-10.5%,–
CCCCCCn1c(CN2CCCCC2)nc2c1c(=O)n(C)c(=O)n2C,5.48%,–
FC(F)(F)c1ccc(-c2cccc3c2C2CC3CCN2Cc2ccccc2)cc1 (stereo not drawn),-5.75%,–
O=S(=O)(Nc1ccc2nc(N3CCOCC3)sc2c1)c1ccccc1,11.5%,–
Cc1nc2ccccc2c(C(=O)O)c1-c1ccccn1,0.203%,–
CCOc1ccccc1NC(=O)COc1ccc(S(=O)(=O)N2CCCC2)cc1,8.32%,–
CCCN(CCC)CCCNC(=O)Cn1ncc2c3ccccc3n(Cc3ccccc3)c2c1=O,13.4%,–
COc1ccc(C(=O)COC(=O)c2ccc([N+](=O)[O-])s2)cc1OC,10.6%,–
COc1ccc(N2CCN(C(=O)CCc3nc(-c4ccc(C)cc4)no3)CC2)cc1,-18.5%,–
O=C(N[C@H]1C/C=C\C(c2ccc(F)cc2)N(Cc2ccccc2)C(=O)C1)OCC1c2ccccc2-c2ccccc21 (stereo partly drawn),4.03%,–
Cc1ccc(S(=O)(=O)N2C[C@@H]3CCCC[C@@H]3[C@@H](C)[C@H]2c2cn(Cc3ccccc3)c3ccc(F)cc23)cc1,–,2.91 µM (active)
O=C(Nc1ccn(CCCNCc2ccc3[nH]ccc3c2)c(=O)n1)OCc1ccccc1,-1.64%,–

SMILES,"activity change, negative = inhibition",Potency
CCC(C)(C)c1ccc(Oc2ccc(NC(=O)COC(=O)C3=COCCO3)cc2)cc1,–,8.2 µM (active)
Cc1ccc(S(=O)(=O)c2nc(-c3cccs3)oc2N2CCCCC2)cc1,-22%,–
COc1ccc(CCNc2nc(-c3cccc(NC(C)=O)c3)cs2)cc1OC,-6.15%,–
Cn1c(=O)c(C(=O)O)nn(-c2ccccc2)c1=O,7.58% [at 9.27 µM],–
Cc1nc2sc3c(c2c(=O)n1NC(=O)CCl)CCCC3,-11.4%,–
O=C(N[C@@H]1C/C=C\C[C@@H](CC(=O)N(CCO)Cc2ccccc2)C(=O)N[C@H](Cc2ccccc2)COC1=O)OCC1c2ccccc2-c2ccccc21,-2.23%,–
Cc1cc(-c2ccc(C)c(S(=O)(=O)NC(C)Cc3ccco3)c2)on1 (stereo not drawn),–,18.4 µM (active)
O=C1OC(OC(=O)c2ccccc2Br)C(N2CCOCC2)=C1Cl (stereo not drawn),-22.5%,–
Cc1ccc(SCC(=O)Nc2ccc3oc(-c4ccccc4C)nc3c2)cc1,22.1%,–
COc1ccc(C(=O)NC2CC(C)(C)Cc3c2cnn3-c2ccccc2C)o1 (stereo not drawn),13.2%,–
Cc1ccc(CNC(=O)C2CCCN(S(C)(=O)=O)C2)cc1 (stereo not drawn),1.71%,–
Cc1ccc(NC(=O)CCCNC(=O)c2ccc(Cl)cc2)cc1S(=O)(=O)N1CCOCC1,-7.44%,–
COC(=O)[C@]1(Cc2ccccc2)N[C@H](CN(C)S(=O)(=O)c2ccc(OC(F)(F)F)cc2)[C@@H]2C(=O)N(Cc3ccccc3)C(=O)[C@@H]21,1.61%,–
CN(C)c1ccc(/C=N\S(=O)(=O)c2ccccc2)cc1,0.274%,–
Cc1ccc(C(=O)NC2CCN(C#N)CC2)cc1,7.04%,–
O=c1ccn(Cc2ccccc2Cl)cc1,3.6%,–
COc1ccccc1-c1cc2nc(C)c(CCC(=O)O)c(C)n2n1,–,3.66 µM (active)
COc1ccc(-c2ccc3c(c2)[C@@H]2C[C@H](N(C)S(=O)(=O)c4ccccc4)[C@H]([C@H](C)O)C(=O)N2CC3)cc1,-25.2%,–
CCN(CC)CCn1c(N)c(S(=O)(=O)c2ccccc2)c2nc3ccccc3nc21,-2.15%,–
O=C(CSc1ncnc2scc(-c3ccccc3)c12)NCc1ccc2c(c1)OCO2,-28.7%,–
O=C(Cc1ccc(NC(=O)C2CCCN(C(=O)CCc3ccccc3)C2)cc1)Nc1ccc(C(=O)N2CCOCC2)cc1 (stereo not drawn),2%,–
CCOc1ccc(/C=C(/C#N)c2nnc(N3CCOCC3)n2-c2ccccc2)cc1OC,3.02%,–
COc1ccccc1-c1oc2ccccc2c1C#CCCCCO,2.63%,–
O=C(Cn1c(-c2cccs2)cc2ccccc21)NCCc1ccc(Cl)cc1,-13.9%,–
CCOc1ccc(C(=O)c2cn(Cc3ccccc3OC)c3ccc(F)cc3c2=O)cc1,-6.53%,–

SMILES,"activity change, negative = inhibition",Potency
COC(=O)CN1C(=O)CSc2ccc(S(=O)(=O)Nc3cc(C)ccc3C)cc21,10.2%,–
COc1ccccc1Nc1nc(N)nc(N)c1S(=O)(=O)c1ccccc1,1.76%,–
COc1cccc(CNC(=O)CSc2c3c(nc4cc(Cl)ccc24)CCCC3)c1,-28.8%,–
CC(C)c1cc(N=O)cc(C(C)C)c1O,15.6%,–
COc1ccc(NC(=O)CN(C)C(=O)c2cccc(S(=O)(=O)N3CCN(c4ccccc4)CC3)c2)cc1,–,16.4 µM (active)
CCCSc1ncc(Cl)c(C(=O)Nc2sc3c(c2C(=O)NCCOC)CCCC3)n1,-19.9%,–
O=C(CC(=O)c1cccnc1)c1ccccc1,3.55%,–
Cc1ccc(O)c(NC(=O)CCS(=O)(=O)c2nc(-c3ccc4c(c3)OCO4)cc(C(F)(F)F)n2)c1,8.08% [at 9.27 µM],–
O=C(c1ccc(Cl)c(S(=O)(=O)N2CCCCC2)c1)N1CCCCCC1,-1.18%,–
CCN(CC)S(=O)(=O)c1ccc(NC(=O)c2cccnc2Cl)c(NC(=O)c2cccnc2Cl)c1,–,20.6 µM (active)
CC(=O)c1ccc(NC(=O)CSc2nc3ccccc3c(=O)n2CCCN2CCOCC2)cc1,8.57%,–
CCOc1ccc(S(=O)(=O)c2cn(Cc3ccccc3)c3ccc(OCC)cc3c2=O)cc1,2.51%,–
Cc1ccc(-c2nc(CS(=O)(=O)CC(=O)NCc3ccccc3Cl)c(C)o2)cc1,-22.6%,–
Clc1ccc2c(c1)C1=C(C(c3ccncc3)O2)C(c2ccc(Br)cc2)n2ncnc2N1 (stereo not drawn),–,13 µM (active)
Nc1c(C(=O)NCc2ccccc2)sc2nc3c(cc12)C(=O)CCC3,–,inactive
Cc1cc(C)c(SCCc2ccncc2)c(C)c1,–,16.4 µM (active)
Cc1cccc(C(C)C)c1NC(=O)C(NS(=O)(=O)c1cccc2nsnc12)c1ccccc1 (stereo not drawn),4.2%,–
O=C(CN1C(=O)NC(Cc2ccccc2)(Cc2ccccc2)C1=O)NCC1CCCCC1,–,23.1 µM (active)
COc1ccc(NC(=O)NC(C)c2c(-n3cccc3)sc(C)c2C)cc1OC (stereo not drawn),–,20.6 µM (active)
CC1=CC(C)(C)N(C(=O)CSc2nccn2C)c2cc(C)ccc21,0.891%,–
CN1C(=O)C(CC(=O)Nc2ccccc2)S/C1=N/c1nccs1 (stereo not drawn),2.37%,–
Cn1c(SCC(=O)N2CCCc3ccccc32)nc2ccccc2c1=O,–,18.4 µM (active)
Cc1ccccc1-c1ccc(Nc2ccc(C(=O)N3CCOCC3)cc2)nn1,6.18%,–
CCCCCCC1(C)NC(c2ccc3c(c2)OCO3)=CC(c2ccccc2O)N1 (stereo not drawn),2.14%,–
O=[N+]([O-])c1ccc(N=NNc2ccc([N+](=O)[O-])cc2)cc1,4.41%,–

SMILES,"activity change, negative = inhibition",Potency
O=C(CN1CCN(c2ccc(Cl)cc2)CC1)c1ccccc1,-0.714%,–
O=C(NCc1ccccc1)c1cccc(NC(=O)N2CCSc3ncccc32)c1,-16%,–
COc1cc(/C=N/NC(=O)c2ccoc2C)ccc1OCCN1CCCCC1,-11.7%,–
CC(C)(C)OC(=O)N(Cc1ccccc1)Cc1ccc(OCc2cccc(NC(=O)c3ccccc3)c2)cc1,-19.1%,–
O=C(CCc1ccccc1)NNC(=O)c1ccc(Br)cc1,3.41%,–
CCN(C[C@H]1N[C@@](CC)(C(=O)OC)[C@H]2C(=O)N(Cc3ccccc3)C(=O)[C@@H]12)S(=O)(=O)c1ccccc1,16.6%,–
CSCCC(NS(=O)(=O)c1ccc(C)cc1)C(=O)N(C)CC(=O)Nc1ccccc1Br (stereo not drawn),-2.63%,–
CCCN1CN=C(NS(=O)(=O)c2ccc(NC(C)=O)cc2)NC1,0.228%,–
CN1CCN(S(=O)(=O)c2ccc(N3CCN(c4ccccc4O)CC3)c([N+](=O)[O-])c2)CC1,–,14.6 µM (active)
Cn1nc(-c2ccccc2)c(CSc2cccc(Cl)c2)c1Cl,-17.6%,–
N#CC1=C(N)Oc2cc(N)ccc2C1c1ccccc1 (stereo not drawn),-15.3%,–
COc1ccc(C(=O)NCCc2ccc(S(N)(=O)=O)cc2)cc1OC,22.1%,–
O=C(c1ccccc1F)N1CCC(c2nc3c(nnn3Cc3cccc(F)c3)c(=O)[nH]2)CC1,-16.8%,–
Cc1ccc(C)c(N2CCN(C(c3ccccc3)c3nnc(-c4ccccc4)o3)CC2)c1 (stereo not drawn),0.91%,–
CCOc1cc(/C=C(/C#N)c2ccc(Cl)cc2)cc(Cl)c1OCC(=O)O,–,8.2 µM (active)
CCOc1ccccc1CNC(=O)c1ccc(-n2c(C)cc3c2CCC(C)C3)cc1 (stereo not drawn),9.8%,–
O=S(=O)(O)c1cc2onnc2c2ccccc12,3.56%,–
O=S(=O)(c1ccc(Br)cc1)c1nnn2c1nc(NC1CCCCCC1)c1sccc12,2.63%,–
COc1cc(C(=O)N(C)Cc2cccc(OC)c2OC)ccc1OCC(=O)Nc1cccc(C(F)(F)F)c1,–,25.9 µM (active)
C=CCn1c(C)cc(C2=NNC(=NCC)SC2)c1C,–,16.4 µM (active)
Cc1ccccc1C(=O)O,-0.366%,–
Oc1ccc(Cl)cc1C1C=C(c2ccc3c(c2)OCO3)NC(c2ccc(F)c(Br)c2)N1 (stereo not drawn),-10.6%,–
CC(C)(C)OC(=O)C[C@H]1C/C=C\C[C@@H](CC(=O)N[C@H](CO)Cc2ccccc2)C(=O)NC[C@@H](c2ccccc2)OC1=O,22.1%,–
